# HCMV inh – human cytomegalovirus inhibition. HFF cells, HCMV-luciferase reporter, 72 h; stronger effect = lower value. activity change, negative = inhibition, % at 57.5 µM. 4.5% of 410,000 active. AID 1259415; in the data active means activity change below about -60%; inconclusive means no clear call, values can overlap the other calls; inactive means above about -39%
#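 HFF cells seeded 16 h at 37C, treated with compounds, infected with luciferase-reporter HCMV at MOI 1 PFU/cell; luciferase read at 72 h post infection, normalized to buffer-only and Salinomycin controls.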
# Giardia FBPA inh – inhibitors of Giardia lamblia fructose-1,6-bisphosphate aldolase; Potency, µM (titrated, usually from 59.6 µM), without a hit: top-dose activity, negative = inhibition, hits mostly inhibitors; 0.71% of 290,000 active; A8B2U2; purified Giardia FBPA; AID 2451; further: potency means the concentration at half of the fitted maximal effect; nearly all actives have a fitted effect of over 55% in size
# Target sequence (A8B2U2 whole entry, looked up): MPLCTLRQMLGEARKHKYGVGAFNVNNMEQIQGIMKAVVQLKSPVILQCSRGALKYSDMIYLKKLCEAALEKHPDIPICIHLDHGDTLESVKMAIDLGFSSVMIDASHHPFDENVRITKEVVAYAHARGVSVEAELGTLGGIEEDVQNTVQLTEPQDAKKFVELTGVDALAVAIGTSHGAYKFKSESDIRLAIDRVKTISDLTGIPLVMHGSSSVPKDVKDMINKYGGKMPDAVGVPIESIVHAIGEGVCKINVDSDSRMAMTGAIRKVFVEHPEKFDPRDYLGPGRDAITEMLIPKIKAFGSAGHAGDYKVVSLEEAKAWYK
#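 Giardia FBPA (40 nM reagent) was preincubated 10 min at RT with compound (up to 57.5 uM final), then substrate plus GAPDH/TPI/NAD/arsenate coupling system with diaphorase/resazurin was added; resorufin fluorescence (525/598 nm) was read after 20 min.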
# HCV inh – HCV inhibition. Huh7.5.1 HCVcc-Cre infection, luciferase reporter, 44 h. Potency, µM (highest dose often 41.8 µM), without a hit: at the highest dose activity change, negative = inhibition, actives largely listed as inhibitors. 3.4% of 340,000 active. AID 651820; further: potency means the concentration at half of the fitted maximal effect
#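 Cells seeded at 1,000/well and cultured 4 h, then compounds added followed by HCVcc-Cre virus (~0.5 moi). After 44 h further culture, luciferase substrate was added, plates held 15 min at room temperature, and luminescence read for 15 sec.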
# FMDV inh – blocks foot and mouth disease virus | FMDV antiviral cell-based qHTS | Potency, µM (highest dose often 57.9 µM), without a hit: at the highest dose activity change, negative = inhibition, actives largely listed as inhibitors | 1.2% of 410,000 active | AID 1159524; calls by dose curve; tested in HEK293T cells; further: read-out not given here; potency means the concentration at half of the fitted maximal effect; nearly all actives have a fitted effect of over 45% in size
# VACV mCherry inh – inhibitors of vaccinia virus infection (mCherry reporter signal); Vaccinia virus mCherry reporter infection, fluorescence; Potency, µM (titrated, usually from 36.5 µM), without a hit: at the top dose activity change, negative = inhibition, actives largely listed as inhibitors; 0.63% of 310,000 active; calls by dose curve; tested in A549 cells; further: potency means the concentration at half of the fitted maximal effect; nearly all actives have a fitted effect of over 35% in size
# VACV Venus inh – inhibitors of vaccinia virus (Venus reporter) | Vaccinia virus Venus reporter expression, fluorescence | Potency, µM (series often up to 36.5 µM), without a hit: at the highest dose activity change, negative = inhibition, most hits filed as inhibitors | 0.46% of 330,000 active | AID 720580; calls by dose curve; tested in A549 cells; further: potency means the concentration at half of the fitted maximal effect; nearly all actives have a fitted effect of over 30% in size
# * hit, by the source's call; i = inactive; u = inconclusive; x = not tested or not shown; [ ] = remark or other dose. The list is not random: actives were taken first. Their share in the collection is about 7.5%. Unless noted, the call rests on the fitted dose curve; in most records, active means well fitted curve in the direction sought with a large enough effect; inconclusive means small, poorly fitted or top-dose-only effect, or another doubt; inactive means no such curve, though single readings can be large; an effect the other way counts as inactive or inconclusive. On the % scale 0 is the no-effect control and ±100 the full control effect.
SMILES,HCMV inh,Giardia FBPA inh,HCV inh,FMDV inh,VACV mCherry inh,VACV Venus inh
O=C(NCCn1cc(SCc2ccc(F)cc2)c2ccccc21)c1cccs1,-35,x,x,u,-18%,-17%
CN(C)c1nc(-c2cccnc2)nc(-c2ccccc2)c1C#N,-35,6%,-1%,-5%,-5%,-23%
O=C(Nc1ccc(N2CCCCC2)c(Cl)c1)c1cccnc1,-78*,-10%,u,9%,13µM*,2%
O=C(CCNC(=O)c1ccco1)Nc1ccc(Cl)c(C(F)(F)F)c1,-35,-1%,13%,-25%,-6%,0%
Oc1cc(-c2ccc(N3CCCCC3)nc2)cc2cccnc12,x,x,x,12%,x,x
CC(=O)Nc1ccc(NC(=O)C2Cc3c(-c4ccc(Cl)cc4)ccnc3O2)cc1 (centres undefined),-9,x,x,-17%,7%,2%
O=C(Cn1ncc(Cl)c(Cl)c1=O)NC1CCCCC1,0,x,2.8µM*,35µM*,x,x
COc1cccc(NC(=O)c2cccc(C(=O)Nc3cccc(OC)c3)n2)c1,-36,x,x,-5%,-21%,-4%
COc1cccc(CN2CCC2(C)C(=O)Nc2cccc(NS(C)(=O)=O)c2)c1OC (centres undefined),15,x,x,0%,-7%,-4%
CCc1cc(C(=O)OC)c(NC(=O)CC2SC(=NC)N(C)C2=O)s1 (centres undefined),10,-2%,16µM*,5%,i,-5%
Cc1ccc(CNC(=O)Cc2ccc(-n3c(=O)[nH]c4ccsc4c3=O)cc2)cc1,-62*,7%,2%,6%,u,-28%
CCCc1cc(=O)n2nc(N3CCC(C(=O)N4CCN(c5cccc(OC)c5)CC4)CC3)sc2n1,-70*,x,u,u,x,x
O=C(Nc1cccc(-c2nc3ccccc3o2)c1)c1ccc(-c2ccc(Br)cc2)o1,4,x,x,0%,-5%,-3%
CCOC(=O)C1=C(NC(=S)NC(=O)c2ccccc2)c2ccccc2CC12CCCC2,-99*,-3%,u,u,u,2%
Cc1ccc(NC(=O)c2cc3ccccc3o2)cc1S(=O)(=O)N(C)C,12,3%,11µM*,-36%,-2%,-6%
O=[N+]([O-])c1ccc(CSc2ccc(-c3ccccn3)nn2)cc1,-12,9%,-22%,-14%,-8%,-15%
CCOc1ncccc1C(=O)Nc1ccc2c(c1)OCCCO2,12,x,6%,19%,i,-14%
CCc1cccc(C)c1NC(=O)CSc1n[nH]c(N)n1,16,x,17%,-4%,x,x
O=C(Nc1ccc2c(c1)OCCO2)c1c(Cl)cccc1Cl,-85*,x,x,24%,i,-2%
O=C(NCCS(=O)(=O)N1CCN(C(=O)c2ccco2)CC1)c1ccccc1,-79*,x,x,0%,-1%,-9%
Cc1cc(C)n2nc(SCC(=O)c3cc(C)n(CC4CCCO4)c3C)nc2n1 (centres undefined),-70*,-2%,u,u,-22%,-18%
COc1ccc(C(=O)Nc2ccc(NC(C)=O)cc2)cc1S(=O)(=O)N1CCCC1,1,x,-2%,1%,x,x
O=C(Nc1ccc(N2CCN(C(=O)c3ccco3)CC2)cc1)c1ccc2c(c1)OCO2,0,0%,-2%,-13%,x,x
Cc1cccc(C)c1NC(=O)CN1CCN(C(=O)c2ccc(OCc3cn4ccccc4n3)cc2)CC1,-19,x,13%,-12%,i,1%
O=C(Nc1ccc(NC(=O)c2cc3ccccc3o2)cc1)c1ccccc1,3,x,x,-13%,-14%[7.34 µM],-5%[7.34 µM]
COc1ccc(-c2nc(NC(=O)c3cc(C(C)(C)C)nn3C)sc2C)cc1,x,-11%,5.6µM*,28µM*,x,x
COc1cccc(/C=C2/SC(=S)N(CCC(=O)N3CCOCC3)C2=O)c1,-4,1%,u,18%,u,u
CC(=O)Nc1ccc(S(=O)(=O)Oc2cccc(N3C(=O)C4CCCCC4C3=O)c2)cc1 (centres undefined),-12,-1%,22%,18µM*,x,x
